Many of the other results were omitted from the sample, so hits are more common in it than they were.
ERG-DNA inh – qHTS for Small Molecule Inhibitors of the ERG Ets/DNA interaction; fluorescence polarization, His-ERG Ets domain / labelled DNA; Potency, µM (titrated, usually from 76.9 µM), for inactives: top-dose FP activity, negative = inhibition, hits mostly inhibitors; actives 0.028% (n = 370,000); active = well fitted inhibition curve with a large enough effect in the polarisation, with a control signal flat; inconclusive = small, poorly fitted or top-dose-only effect, or effect the other way, or a change in a side signal; inactive = no such curve, though single readings can be large or run the other way; the % refers to the polarisation;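 note: polarization taken with two DNA probes labelled with fluorescein and Texas red; potency is the fitted concentration of half-maximal effect; % of control where 0% means no effect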
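His-tagged ERG Ets domain (1 uM in the protein solution; 300mM KCl, 50mM Tris-HCl, 1mM EDTA, 1mM DTT, pH 7.5) received compound, then a probe mix of 5 nM fluorescein-DNA and 100nM Texas-615-DNA. Fluorescence polarization was read for both dyes.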
Integrin act MD – qHTS for Activators of Integrin-Mediated Alleviation for Muscular Dystrophy; alpha7betagal myoblasts, beta-gal FDG fluorescence, 48 h; Potency, µM (top dose mostly 38.3 µM), inactives show at the highest dose activation, hits mostly activators; actives 0.064% (n = 350,000); AID 624291, 2012;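 note: potency is the fitted concentration of half-maximal effect; 100% = response of the positive control SU9516; nearly all actives have a fitted effect of over 60% in size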
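alpha7betagal+/- myoblasts (passage 13, 250/well) treated 48 h at 37C with compounds at 1:260 dilution of DMSO stock. Lysed, then beta-galactosidase activity read as FDG fluorescence (ex 480/em 540) after 30 min, with pre-read for autofluorescence.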
VP16 counter – VP16 counterscreen qHTS for inhibitors of ROR gamma transcriptional activity; actives 3.5% (n = 310,000); Potency, µM (top dose mostly 53.6 µM), without a hit: top-dose activity, negative = inhibition, most hits filed as inhibitors; Drosophila S2 Gal4-VP16 UAS-luciferase, luminescence, 20 h; AID 2546, 2010;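 note: Gal4-VP16 expression switched on by copper sulfate through the metallothionein promoter; potency is the fitted concentration of half-maximal effect; % is set by controls: 0 for no effect and ±100 for the full control effect; nearly all actives have a fitted effect of over 50% in size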
RORgamma inh – qHTS for inhibitors of ROR gamma transcriptional activity. Nuclear receptor ROR-gamma (Mus musculus), P51450. Drosophila S2 Gal4-RORgamma UAS-luciferase reporter, 20 h. Potency, µM (series often up to 53.6 µM), without a hit: top-dose activity change, negative = inhibition, hits mostly inhibitors. actives 5.4% (n = 310,000). AID 2551, 2010; note: potency is the fitted concentration of half-maximal effect; % is set by controls: 0 for no effect and ±100 for the full control effect; nearly all actives have a fitted effect of over 60% in size
Target sequence (P51450 whole entry, looked up, the tested form may be a part): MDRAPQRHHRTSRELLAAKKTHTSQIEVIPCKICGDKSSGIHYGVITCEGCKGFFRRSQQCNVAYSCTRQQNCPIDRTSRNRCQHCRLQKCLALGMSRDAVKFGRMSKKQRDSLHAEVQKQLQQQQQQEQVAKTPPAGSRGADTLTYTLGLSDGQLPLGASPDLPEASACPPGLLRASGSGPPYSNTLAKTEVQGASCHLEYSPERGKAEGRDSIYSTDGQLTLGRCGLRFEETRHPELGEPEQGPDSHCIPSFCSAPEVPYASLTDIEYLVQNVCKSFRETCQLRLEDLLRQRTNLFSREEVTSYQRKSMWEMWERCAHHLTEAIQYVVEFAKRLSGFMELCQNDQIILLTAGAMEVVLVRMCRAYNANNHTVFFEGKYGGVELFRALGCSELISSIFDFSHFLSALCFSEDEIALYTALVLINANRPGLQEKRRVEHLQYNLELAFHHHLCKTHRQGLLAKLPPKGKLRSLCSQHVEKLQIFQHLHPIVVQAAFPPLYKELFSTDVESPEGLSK
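Stable Schneider cell line, Gal4 DNA-binding domain fused to ROR gamma, UAS-luciferase. Cmpd 1 hr RT → CuSO4 700 uM final → 20 hr RT → luciferase reagent 10 min → luminescence.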
Giardia kill – Small Molecules that selectively kill Giardia lamblia: qHTS. actives 0.15% (n = 340,000). Giardia lamblia trophozoite viability. activity change, % at 7.66 µM, hits read low; in the data active = activity change below about -80%; inconclusive = between about -30% and that limit;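 note: parasites exposed to compound for two days anaerobically before the ATP read; % is set by controls: 0 for no effect and ±100 for the full control effect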
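Giardia trophozoites, 100 cells per well, were exposed to compounds for 48 hrs at 37 deg C under anaerobic conditions; viability was then read as ATP content by bioluminescence after 15-30 min at room temperature.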
Starred values were filed as active, the others as inactive; ? = inconclusive; . = no result shown; [ ] = dose if it differs, or a comment. Unless noted, calls come from the whole dose curve; as a rule, active = well fitted curve in the direction sought with a large enough effect; inconclusive = small, poorly fitted or top-dose-only effect, or another doubt; inactive = no such curve, though single readings can be large; an effect the other way counts as inactive or inconclusive.

SMILES	ERG-DNA inh	Integrin act MD	VP16 counter	RORgamma inh	Giardia kill
CN(C(=S)Nc1ccc(F)cc1)C(c1ccccc1)c1ccccc1	9%	-22%	?	11µM*	21
Cc1ccc(-n2c(=O)[nH]c3sc4c(c3c2=O)CCCC4)cc1	-1%	.	.	.	.
Cc1cc(/C=N/NC(=O)C(O)(c2ccccc2)c2ccccc2)c(C)n1-c1cccc(C(=O)O)c1	5%	13%	6%	-9%	-28
COc1cccc([C@@H]2Oc3ccc(Br)cc3C(=O)[C@H]2OC(=O)NS(=O)(=O)c2ccc(C)cc2)c1	.	.	7%	-6%	.
Cc1nc2ccc(NC(=S)N3CCCC3)cc2nc1C	-11%	20%	-12%	2%	-2
C/C(=N\Nc1nc2ccccc2[nH]1)c1ccc(Cl)s1	-26%	7%	2.8µM*	2.2µM*	0
O=C(NC(=S)N1CCN(c2ccccn2)CC1)c1ccco1	8%	-18%	3.2µM*	0.18µM*	-13
Cc1c(Cl)cccc1NC(=S)N(Cc1cccnc1)Cc1ccccc1Cl	4%	14%	?	11µM*	-16
O=C(CCN1CCCC1Cc1ccccc1)c1ccc2c(c1)OCCO2 (centres undefined)	-9%	-13%	5.6µM*	5µM*	4
OCCCNC(=S)NC1CCCC1	-2%	-8%	-3%	-6%	1
CC(C)N1CCc2c(sc(NC(=O)c3ccc([N+](=O)[O-])o3)c2C(N)=O)C1	.	.	?	7.1µM*	.
Cc1cc(C)cc(C(=O)Nc2nc3ccccc3[nH]2)c1	8%	-11%	10µM*	6.3µM*	-7
COc1ccc(-c2nc(CS(=O)CC(=O)NCc3ccc(Cl)cc3)c(C)o2)cc1 (centres undefined)	3%	9%	7%	8.9µM*	-10
COCCNc1nc(C)cc(-c2cc(C(=O)NCc3ccccc3)on2)n1	-8%	-6%	1%	-7%	8
CNC(=S)Nc1cccc(Cl)c1C	-5%	0%	?	13µM*	-12
N#Cc1ccc2c(c1)C[C@]1(c3ccsc3)OC3=C(C(=O)OC4(CCCCC4)C3)C2O1	.	.	-8%[10 µM]	-15%[10 µM]	.
CC1(C)C(c2cccs2)=[N+]([O-])C2(CCCCC/C2=N\NC(N)=S)N1O (centres undefined)	-3%	4%	6%	0.63µM*	-5
NC(=O)c1c(NC(=O)c2nc(SCc3ccccc3F)ncc2Cl)sc2c1CCCC2	-1%	.	.	.	.
COc1ccc(C(=O)N2CCN(c3ccc([N+](=O)[O-])c(NCCc4ccc(OC)c(OC)c4)c3)CC2)cc1	1%	-37%	4µM*	?	28
COC(=O)C/C=C\[C@@H](C)[C@@H](/C=N\O[C@@H](C)CN1CCCc2nc(C)c(C)cc21)OC	.	.	6%[10 µM]	-5%[10 µM]	.
Cc1cc(C)c2c(=O)n(CC(=O)NCCCN3CCOCC3)sc2n1	-6%	-48%	5µM*	4µM*	35
CS(=O)(=O)c1ccc2nc(NC(=O)c3cccs3)sc2c1	-5%	-3%	8.9µM*	14µM*	?
Cc1ccc(OCC(=O)c2cc(C)n(-c3ccccc3)c2C)c([N+](=O)[O-])n1	4%	-32%	?	-66%	-102*
O=C(NCc1ccccc1Cl)c1cc2cccc3c2n1CCS3	-2%	.	.	.	.
O=C(NNC(=S)NC(=O)c1ccccc1[N+](=O)[O-])c1ccccc1O	-2%	23%	-16%	-15%	-6
SMILES	ERG-DNA inh	Integrin act MD	VP16 counter	RORgamma inh	Giardia kill
CCOC(=O)CSc1nc(N)c(C#N)c(-c2cccs2)c1C#N	-7%	17%	-10%	34%	0
COc1ccc(C(=O)CCN2CCCCCC2)cc1	-4%	-63%	5µM*	3.2µM*	-4
COc1ccc2c(c1)-c1c(ssc1=S)C(C)(C)N2S(=O)(=O)c1ccc(C)cc1	-10%	1%	-1%	8.9µM*	9
CC1(C)CC(=O)C=C(Nc2ccc(C(=O)O)c(O)c2)C1	-18%	10µM*	-8%	-4%	-3
Cc1cccc(NC(=S)NN2CCOCC2)c1C	0%	-21%	2%	11µM*	-11
COc1ccc(C(=O)O/N=C(\N)c2ccccc2)cc1	-13%	-11%	?	?	13
CCC(NC(=O)Nc1ncccc1C)(C(F)(F)F)C(F)(F)F	-3%	20%	-3%	7%[10 µM]	20
CCn1nnc(NC(=O)c2cccnc2)n1	5%	1%	-12%	-5%	7
COc1cc2c(cc1NC(=O)COC(=O)c1ccc(C(C)(C)C)cc1)oc1ccccc12	5%	?	-8%	19%	32
Cc1ccc(C(=O)CCC(=O)Nc2ccccc2C)c(C)c1	1%	10%	17%	21%	-3
COc1ccc(/C=N/NC(=O)c2ccc3c(c2)OCO3)cc1	5%	11%	-8%	-9%	-8
S=c1[nH]nc(COc2ccc(Cl)cc2)n1Cc1ccco1	-3%	0%	?	3.2µM*	1
O=C(CSCCO)Nc1ccc(C23CC4CC(CC(C4)C2)C3)cc1	4%	-29%	8.9µM*	-2%	13
CCCNC(=O)OC[C@@H]1O[C@H](CCO/N=C\C[C@H]2C=C[C@H](OC(C)=O)[C@@H](COC(C)=O)O2)C=C[C@@H]1Oc1ccc(OC)cc1	.	.	-2%[10 µM]	16%[10 µM]	.
COC(=O)[C@H](COC(C)(C)C)NC(=O)O[C@H]1C(=O)c2ccc(OC)cc2O[C@@H]1c1ccc2c(c1)OCO2	.	.	4%	12%	.
CC(C)c1nc2sc3c(=S)nc[nH]c3c2c2c1CCC2	-1%	8%	?	3.2µM*	-28
O=c1[nH]c2ccc(NC(=S)Nc3ccc(F)cc3)cc2[nH]1	3%	?	-1%	-64%	-15
O=C(Nc1ccc(Cl)c(Cl)c1)Nc1nnc(CC2=CCCCC2)s1	11%	?	13µM*	?	-22
COc1ccccc1NS(=O)(=O)c1cc([N+](=O)[O-])ccc1N/N=C/c1sc(N2CCOCC2)nc1-c1ccccc1	-5%	0%	0%	49%	-19
Cc1c(Cl)cccc1NC(=S)NC1CCCC1	-5%	-24%	5.6µM*	4.5µM*	4
COc1ccccc1CNc1ncncc1-c1ccc(N(C)C)cc1	.	.	-22%	22µM*	.
Cc1cc(-c2ccccc2)n2ncc(-c3ccccc3)c2n1	-3%	-3%	10µM*	?	-15
COc1ccc(-c2c(-c3ccc(OCC(=O)NN)cc3O)n[nH]c2C)cc1OC	2%	-1%	2%	-27%	-11
N#Cc1nc(Cl)c(Cl)c(NN)c1Cl	2%	-2%	-12%	23%	9
CC(C)c1ccc(OCC(=O)NNC(=S)NC(=O)c2ccco2)c(Br)c1	2%	-24%	6.3µM*	6.3µM*	2
O=S(=O)(/N=C(/Nc1cccc2ccccc12)c1ccccc1)c1ccc(F)cc1	12%	?	13%	2%	29

Bioassay records deposited in PubChem by National Center for Advancing Translational Sciences (NCATS).
